# Assay results published in PubChem BioAssay (Tox21).
# Results filed as inconclusive are left out. Where a call stands in place of a potency, no number is given. Values without a mark were called inactive. Calls of active or inactive are those of the source. The call rests on the fitted dose curve; in most records, active means well fitted cell-killing curve with a large enough effect in the repeat runs; inconclusive means weak or mixed curves, or effect the other way; inactive means flat fitted curve, though single readings scatter.
# Tests used:
# [1] = cAMP Responsive Elements (CRE) small molecule antagonists, cell-based qHTS assay: qHTS cell viability counter screen (AID 2060913); further: nearly all actives have a fitted effect of over 40% in size; further: potency means the concentration at half of the fitted maximal effect
# Summary of the method: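 HEK293T CRE-bla, 2,000 cells/well, 18 h preincubation; cpd in DMSO + NKH477 0.25 uM final, 3 h 37 C/5% CO2; LiveBLAzer 2 h RT, then CellTiter-Glo 30 min RT, luminescence.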
# [2] = cAMP Responsive Elements (CRE) small molecule agonists, cell-based qHTS assay: qHTS cell viability counter screen (AID 2060914);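 further: viability read after 3 h of compound exposure; nearly all actives have a fitted effect of over 50% in size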
# Summary of the method: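 Cytotoxicity counter screen multiplexed with the CRE-bla reporter assay in HEK 293T cells: 3 h compound exposure at 37 °C, followed by CellTiter-Glo luminescence measured in the same wells.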
smiles,measurement,setting,value
Cc1cc2nc3ccc(=[N+](C)C)cc-3sc2cc1N,Potency,[1],inactive
OC[C@@H](O)[C@@H](O)[C@H](O)[C@H](O)CO,Potency,[1],inactive
Cc1ccc(S(=O)(=O)C(I)I)cc1,Potency,[1],61.1 µM (active)
CC(COc1ccccc1)N(CCCl)Cc1ccccc1 (stereo unspecified),Potency,[1],inactive
Cc1cc(OI)c(C(C)C)cc1-c1cc(C(C)C)c(OI)cc1C,Potency,[1],inactive
CC1=C(Br)C(=O)C(Br)=C/C1=C(/c1ccccc1S(=O)(=O)O)c1cc(Br)c(O)c(Br)c1C,Potency,[1],inactive
O=C(C(=O)c1ccc(Br)cc1)c1ccc(Br)cc1,"viability change, negative = cytotoxic",[1],-3.96% [at 18.9 µM]
CC(C)CC(C)(N)C#N (stereo unspecified),Potency,[1],inactive
O=C(O)CC(O)C(=O)O (stereo unspecified),Potency,[1],inactive
O=C(Cl)c1c(Cl)cccc1Cl,Potency,[1],inactive
C=CCOCC(CC)(CO)COCC=C,Potency,[1],inactive
C1=CCC(c2ccccc2)CC1 (stereo unspecified),Potency,[1],inactive
Cc1onc(-c2c(Cl)cccc2Cl)c1C(=O)Cl,Potency,[1],inactive
Cc1cn[nH]c1,Potency,[1],inactive
CC/C=C\CCCCCCCCCCOC(C)=O,Potency,[1],inactive
Nc1ccc(Cl)c([N+](=O)[O-])c1,Potency,[1],inactive
NCCCCCC(=O)O,Potency,[1],inactive
CC(=O)OCc1ccccc1,Potency,[1],inactive
C[C@]12CC[C@@H]3c4ccc(O)cc4CC[C@H]3[C@@H]1CCC2=O,Potency,[1],inactive
COC(=O)C1=C(C)NC(C)=C(C(=O)OCCN(C)Cc2ccccc2)C1c1cccc([N+](=O)[O-])c1 (stereo unspecified),Potency,[1],inactive
C[Si]1(C)N[Si](C)(C)N[Si](C)(C)N1,Potency,[1],inactive
CCN(CCC#N)c1ccc(N=Nc2c(Cl)cc([N+](=O)[O-])cc2Cl)cc1,Potency,[1],inactive
CC(C)(C)c1ccc(O)c(C(C)(C)C)c1,Potency,[1],48.6 µM (active)
Nc1ncnc2c1ncn2[C@H]1CC[C@@H](CO)O1,Potency,[1],inactive
CCOc1ncc(F)c(=O)[nH]1,Potency,[1],inactive
O=S(=O)(O)c1ccc(Cl)cc1,Potency,[1],inactive
C=CC(=O)OCCOC1C2CCC1C1CC=CC12 (stereo unspecified),"viability change, negative = cytotoxic",[1],9.26% [at 18.9 µM]
CCN1CCCC(OC(=O)C(c2ccccc2)c2ccccc2)C1 (stereo unspecified),Potency,[1],inactive
O=Cc1ccccc1C=O,Potency,[1],inactive
O=NN(CCCl)C(=O)NC1CCCCC1,Potency,[1],inactive
O=C(Nc1cccc([N+](=O)[O-])c1)c1cc2ccccc2cc1O,Potency,[1],inactive
NCc1ccc(S(N)(=O)=O)cc1,Potency,[1],inactive
CCCC(CCC)(C(=O)OCC)C(=O)OCC,Potency,[1],inactive
CCOC(C)=O,Potency,[1],inactive
c1ccc([C@H]2CN3CCSC3=N2)cc1,Potency,[1],inactive
Cc1ccco1,Potency,[1],inactive
O=C1c2c(O)cccc2Cc2cccc(O)c21,Potency,[1],inactive
CNCc1ccc(NC(=O)c2c[nH]c3c2C(=O)CCC3)cc1,Potency,[1],inactive
CC(C)(O)c1ccc(CNC(=O)c2cccnc2Oc2ccc(F)cc2)cc1,Potency,[1],inactive
CCCCCCOC(=O)c1ccccc1,Potency,[1],inactive
CCCCCCCCCCCC(=O)NCCCN(C)C,Potency,[1],61.1 µM (active)
Cc1cc(F)ccc1-c1cc(N2CC[C@@H](O)[C@H]2CO)ncc1N(C)C(=O)C(C)(C)c1cc(C(F)(F)F)cc(C(F)(F)F)c1,Potency,[1],44.6 µM (active)
CC(O)CC(C)(C)O (stereo unspecified),Potency,[1],inactive
C=C(C)C(=O)OCCCCCCCCCCCCCCCCCC,"viability change, negative = cytotoxic",[1],12.4% [at 18.9 µM]
C=C(C)C(=O)OCCC(C)OC(=O)C(=C)C (stereo unspecified),Potency,[1],inactive
CC(C)OC(=O)COc1ccc(Cl)cc1Cl,Potency,[1],inactive
CC1(C)[C@H]2CC[C@](C)(C2)[C@H]1O,Potency,[1],inactive
O=[N+]([O-])c1ccc(Cl)cc1Cl,Potency,[1],inactive
C[C@]12CC[C@@H]3c4ccc(O)cc4CC[C@H]3[C@@H]1CC[C@@H]2O,Potency,[1],inactive
CC(C)(C)c1ccc(C(O)CCCN2CCC(C(O)(c3ccccc3)c3ccccc3)CC2)cc1 (stereo unspecified),Potency,[1],inactive
CCCCCCCC/C=C\CCCCCCCC(=O)OC,Potency,[1],inactive
CCN(CC)C(=O)c1ccc(O)c(OC)c1,Potency,[1],inactive
OCC(CO)(CO)COCC(CO)(CO)CO,Potency,[1],inactive
CC(=O)CCc1ccc(OC(C)=O)cc1,Potency,[1],inactive
NCCCN(CCO)CCO,Potency,[1],inactive
CCC=O,Potency,[1],inactive
COc1ccc2nc(N)sc2c1,Potency,[1],inactive
Cc1ccc2c(ccc3ccccc32)c1,Potency,[1],inactive
OC[C@@H](O)[C@@H](O[C@@H]1O[C@H](CO)[C@H](O)[C@H](O)[C@H]1O)[C@H](O)[C@@H](O)CO,Potency,[1],inactive
C[C@]12CC[C@@H]3c4ccc(O)cc4CC[C@H]3[C@@H]1CC[C@H]2O,Potency,[1],inactive
CN1CCCC1,Potency,[1],inactive
CC(=O)OCC(=O)Nc1cc(C#N)cc(NC(=O)COC(C)=O)c1Cl,Potency,[1],inactive
NCC(=O)O,"viability change, negative = cytotoxic",[1],-2.51% [at 18.9 µM]
O=C(O)Cc1cccc(-c2cc(CCCCCCc3ccc(O[C@H]4O[C@H](CO)[C@@H](O)[C@H](O)[C@@H]4O)c(-c4cccc(CC(=O)O)c4)c3)ccc2O[C@H]2O[C@H](CO)[C@@H](O)[C@H](O)[C@@H]2O)c1,"viability change, negative = cytotoxic",[1],1.99% [at 0.349 µM]
CC(C(=O)O)c1ccc(CC2CCCC2=O)cc1 (stereo unspecified),Potency,[1],inactive
C=Cc1ccc(S(=O)(=O)O)cc1,Potency,[1],inactive
CC(N)=O,Potency,[1],inactive
O=C(c1ccccc1)c1cccc(O)c1,Potency,[1],inactive
Cc1ccccc1OCC1CO1 (stereo unspecified),Potency,[1],inactive
CC1=CC[C@H](C(C)C)C=C1,Potency,[1],inactive
CC1=C(/C=C/C(C)=C/C=C/C(C)=C\C=O)C(C)(C)CCC1,Potency,[1],inactive
Nc1cccc2c(N)cccc12,Potency,[1],inactive
CCc1cccc(C)c1N(C(=O)C(=O)O)C(C)COC (stereo unspecified),Potency,[1],inactive
CC1CCC(C(C)(C)S)C(=O)C1 (stereo unspecified),Potency,[1],inactive
CCOC(=O)[C@H](CCc1ccccc1)N[C@@H](C)C(=O)N1Cc2cc(OC)c(OC)cc2C[C@H]1C(=O)O,Potency,[1],inactive
Cc1ncc([N+](=O)[O-])n1C,Potency,[1],inactive
CCC(C)C(C)=O (stereo unspecified),Potency,[1],inactive
C=CC(=O)OCC(Br)CBr (stereo unspecified),Potency,[1],inactive
Cc1cc(O)c(Cl)c(C)c1Cl,Potency,[1],inactive
O=C(O)CCc1nc2ccccc2[nH]1,Potency,[1],inactive
C[C@H]1C[C@H]2[C@@H]3CCC4=CC(=O)C=C[C@]4(C)[C@@]3(F)[C@@H](O)C[C@]2(C)[C@@]1(O)C(=O)CO,Potency,[1],inactive
CC(=O)OC1CCC(C(C)(C)C)CC1 (stereo unspecified),Potency,[1],inactive
c1ccc(OCc2ccc(CCCN3CCOCC3)cc2)cc1,Potency,[1],inactive
OCC(O)CN1CCN(c2ccccc2)CC1 (stereo unspecified),Potency,[1],inactive
CCCCC/C=C\C=C\C(=O)OCC,Potency,[1],inactive
C[N+](C)(C)CCOC(=O)CCC(=O)OCC[N+](C)(C)C,Potency,[1],inactive
Cc1cccn2c(=O)c(-c3nnn[nH]3)cnc12,"viability change, negative = cytotoxic",[1],-1.68% [at 18.9 µM]
CC1=CCC2C(C1)C2(C)C (stereo unspecified),Potency,[1],inactive
COc1cc(N)c(Cl)cc1C(=O)NC1CCN(CCCOc2ccc(F)cc2)CC1OC (stereo unspecified),Potency,[1],inactive
O=C(c1ccccc1)c1ccc(Cl)cc1,Potency,[1],inactive
C=C(C)C(=O)OCC(CC)(COC(=O)C(=C)C)COC(=O)C(=C)C,Potency,[1],inactive
CC(CN)CC(C)(C)CCN (stereo unspecified),Potency,[1],inactive
O=C(OCCOCCO)c1ccccc1Nc1cccc(C(F)(F)F)c1,Potency,[1],inactive
C=C1CC/C=C(\C)CC[C@@H]2[C@@H]1CC2(C)C,Potency,[1],inactive
CCCCNc1ccccc1,Potency,[1],inactive
CC(=O)OCC(C)C,Potency,[1],inactive
CCCCCCCCCCCCOCCO,Potency,[1],inactive
CCCCCCOC(=O)CC,Potency,[1],inactive
CCCC(=O)O[C@]1(C(=O)CCl)[C@@H](C)C[C@H]2[C@@H]3CCC4=CC(=O)C=C[C@]4(C)[C@@]3(F)C(=O)C[C@@]21C,Potency,[1],inactive
CN(C(=O)c1c(O)c2ccccc2n(C)c1=O)c1ccccc1,Potency,[1],inactive
C/C(=N\O)c1ccc(OCC(=O)N2CCCCC2)cc1,Potency,[1],inactive
NC(=O)NC1N=C([O][Al])NC1=O (stereo unspecified),Potency,[1],inactive
O=C1C=CC(=O)N1c1ccc(Cc2ccc(N3C(=O)C=CC3=O)cc2)cc1,Potency,[1],54.5 µM (active)
CC(C)(C)NC[C@H](O)COc1cccc2c1CCCC2=O,Potency,[1],inactive
Cc1ccc(/C=N/n2c(-c3ccccc3)csc2=S)cc1,Potency,[1],inactive
O=C(N[C@H](CO)[C@H](O)c1ccc([N+](=O)[O-])cc1)C(Cl)Cl,Potency,[1],inactive
O=C1OC(OC(=O)c2cccnc2Nc2cccc(C(F)(F)F)c2)c2ccccc21 (stereo unspecified),Potency,[1],inactive
Oc1c(Cl)cc(Cl)c2cccnc12,Potency,[1],inactive
C[Si](C)(CCCN)O[Si](C)(C)CCCN,Potency,[1],inactive
O=C(O)Cc1ccccc1Oc1ccc(Cl)cc1Cl,Potency,[1],inactive
CC(=O)N(CC(O)CO)c1c(I)c(C(=O)NCCO)c(I)c(C(=O)NCC(O)CO)c1I (stereo unspecified),Potency,[1],inactive
CCCCCC/C=C/C=O,Potency,[1],inactive
CC/C=C\CCCCCO,Potency,[1],inactive
CCCCCCCCCCCCCCCCOP(=O)([O-])OCC[N+](C)(C)C,Potency,[1],inactive
OCCN(CCO)c1nc(N2CCCCC2)c2nc(N(CCO)CCO)nc(N3CCCCC3)c2n1,Potency,[1],inactive
CCCCCCCC#N,Potency,[1],inactive
Cc1c(F)c(N2CCNC(C)C2)cc2c1c(=O)c(C(=O)O)cn2C1CC1 (stereo unspecified),Potency,[1],inactive
O=C1OC2(c3ccccc31)c1cc(Br)c(O)c(Br)c1Oc1c2cc(Br)c(O)c1Br,Potency,[1],inactive
C[C@@H]1CCN(C(=O)[C@H](CCCN=C(N)N)NS(=O)(=O)c2cccc3c2NC[C@H](C)C3)[C@@H](C(=O)O)C1,Potency,[1],inactive
CCc1c(C)[nH]c2c1C(=O)C(CN1CCOCC1)CC2 (stereo unspecified),Potency,[1],inactive
same,Potency,[2],inactive
